The record followed here is PubChem BioAssay AID720597 (Broad Institute, 2013).

Entries with a potency or affinity are not part of this list. Values without a mark were called inactive.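 The calls were made as follows: active = fitted half-maximal dose no more than twice the top valid tested dose, for compounds that lower signal; inconclusive = fit invalid, or curve flat with activity between -70 and -30; inactive = potency past limit, curve flat within ±30, or signal increasing.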

For this assay, the target named is NAD-dependent protein deacylase sirtuin-5, mitochondrial (Homo sapiens) (UniProt Q9NXA8). The assay is described as follows: SIRT5 deacylase inhibitors, dose response, biochemical, fluorescence imaging, cherry-pick, set 6 (AID 720597).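 Also: lower AMC signal can also come from blocking the trypsin step; 0% = median of neutral control wells and -100% = median of positive control wells.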 As to conditions: Purified SirT5, succinyl-peptide-AMC/trypsin fluorescence; series mostly up to 15 µM; activity change, negative = inhibition: at the top concentration.
NAD-dependent protein deacylase sirtuin-5, mitochondrial (Homo sapiens), sequence (Q9NXA8 whole entry, looked up): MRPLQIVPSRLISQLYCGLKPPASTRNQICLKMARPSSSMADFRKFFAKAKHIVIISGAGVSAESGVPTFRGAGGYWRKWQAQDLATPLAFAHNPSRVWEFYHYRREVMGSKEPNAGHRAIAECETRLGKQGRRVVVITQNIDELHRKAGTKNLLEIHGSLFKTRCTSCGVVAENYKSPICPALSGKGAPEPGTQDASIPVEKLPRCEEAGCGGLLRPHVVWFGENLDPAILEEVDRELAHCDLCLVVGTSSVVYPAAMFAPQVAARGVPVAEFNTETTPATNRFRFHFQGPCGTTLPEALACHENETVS
`O=S(=O)(N[C@@H]1CC[C@@H](CCn2cc(Cc3ccccc3)nn2)O[C@H]1CO)c1ccccc1F`: the “activity change, negative = inhibition” value was 8.56%.

As to `Cc1ccc(S(=O)(=O)N(C)C[C@@H]2OCCCC[C@@H](C)Oc3ccc(NS(=O)(=O)c4ccccc4)cc3C(=O)N([C@H](C)CO)C[C@H]2C)cc1`, the “activity change, negative = inhibition” value was 1.8%.

With `C[C@@H]1CN([C@@H](C)CO)C(=O)c2cc(NS(=O)(=O)c3ccc(F)cc3)ccc2O[C@@H](C)CCCCO[C@H]1CN(C)Cc1ccc(C(F)(F)F)cc1`, the “activity change, negative = inhibition” value is -16.4%.

Take `CNC[C@@H]1Oc2ccc(NC(=O)Nc3ccc(F)cc3)cc2CC(=O)N([C@@H](C)CO)C[C@H]1C`: the “activity change, negative = inhibition” value was 14.1%.

Turning to `COc1ccc(NC(=O)Nc2ccc3c(c2)C(=O)N([C@@H](C)CO)C[C@@H](C)[C@@H](CN(C)Cc2ccncc2)O3)cc1`, the “activity change, negative = inhibition” value is -15.8% [at 16 µM].

As to `COc1ccccc1NC(=O)Nc1ccc2c(c1)C(=O)N(C)C[C@H](OC)[C@H](C)CN[C@@H](C)CO2`, the “activity change, negative = inhibition” value is -29.5%.

Take `CO[C@@H](C(=O)N(C)C[C@H]1OCc2ccccc2-c2ccccc2C(=O)N([C@@H](C)CO)C[C@@H]1C)c1ccccc1`: the “activity change, negative = inhibition” value is 32.8%.

On to `C[C@@H]1CCCCO[C@@H](CN(C)Cc2ccc(C(F)(F)F)cc2)[C@H](C)CN([C@@H](C)CO)C(=O)c2cc(NS(=O)(=O)c3cccs3)ccc2O1`, for which the “activity change, negative = inhibition” value was -23.6%.

As to `C[C@@H]1CN([C@H](C)CO)C(=O)c2c(c3ccccc3n2C)-c2ccccc2CO[C@@H]1CN(C)S(=O)(=O)c1ccc(C(F)(F)F)cc1`, the “activity change, negative = inhibition” value was 5.77%.

Take `COc1ccc([Si](C)(C)[C@H]2[C@H](CCn3cc([C@H](O)c4ccccc4)nn3)O[C@@]3(C(=O)N(Cc4cccc(N5CCOC5=O)c4)c4ccccc43)[C@@H]2C)cc1`: the “activity change, negative = inhibition” value is -6.17%.

Take `Cc1ccccc1S(=O)(=O)N(C)C[C@H]1OCc2ccccc2-c2c(n(C)c3ccccc23)C(=O)N([C@@H](C)CO)C[C@@H]1C`: the “activity change, negative = inhibition” value is 2.1%.

Take `C[C@H]1CN([C@@H](C)CO)S(=O)(=O)c2ccc(C#CC(C)(C)O)cc2O[C@H]1CN(C)Cc1ccc(-c2ccccc2)cc1`: the “activity change, negative = inhibition” value is 17.7%.

As to `CCCC#Cc1ccc2c(c1)O[C@H](CN(C)C(=O)c1ccccc1F)[C@@H](C)CN([C@@H](C)CO)S2(=O)=O`, the “activity change, negative = inhibition” value is -29.6%.

`Cc1ccc(S(=O)(=O)N(C)C[C@@H]2OCCCC[C@H](C)Oc3ccc(NS(=O)(=O)c4ccc(Cl)cc4)cc3C(=O)N([C@H](C)CO)C[C@@H]2C)cc1`: the “activity change, negative = inhibition” value was -16.7%.

Regarding `COc1cccc(NC(=O)N2CC(=O)N3[C@H](CO)[C@H](c4ccc(C#CCC5CCCC5)cc4)[C@@H]3C2)c1`, the “activity change, negative = inhibition” value was -10.9%.

In the case of `COc1ccccc1S(=O)(=O)N(C)C[C@H]1Oc2cc(C#CCC(C)C)ccc2S(=O)(=O)N([C@H](C)CO)C[C@@H]1C`, the “activity change, negative = inhibition” value was -10.2%.

On to `O=C(CN1CCOCC1)N1CC[C@H]2[C@H](CO)Nc3ccc(-c4ccc(F)cc4)cc3[C@H]21`, for which the “activity change, negative = inhibition” value is -8.05%.

Regarding `COc1cccc(S(=O)(=O)N(C)C[C@H]2Oc3cc(C4=CCCC4)ccc3S(=O)(=O)N([C@H](C)CO)C[C@H]2C)c1`, the “activity change, negative = inhibition” value was -11.6%.

As to `C[C@@H]1CN([C@H](C)CO)S(=O)(=O)c2ccc(C#C[C@@H](C)O)cc2O[C@H]1CN(C)Cc1ccc(-c2ccccc2)cc1`, the “activity change, negative = inhibition” value is -7.21%.

Consider `C[C@H]1CN([C@@H](C)CO)C(=O)c2cc(NS(=O)(=O)c3ccccc3)ccc2O[C@@H]1CN(C)Cc1ccc(C(=O)Nc2ccccc2N)cc1`, for which the “activity change, negative = inhibition” value was -9.69% [at 12 µM].

As to `C[C@@H]1CN([C@@H](C)CO)C(=O)c2ccccc2-c2ccccc2CO[C@H]1CN(C)Cc1ccccc1C(F)(F)F`, the “activity change, negative = inhibition” value is -23%.

Take `C[C@H](CO)N1C[C@H](C)[C@@H](CN(C)Cc2ccccc2F)Oc2cc(C#CC3CC3)ccc2S1(=O)=O`: the “activity change, negative = inhibition” value is 29.7%.

As to `C[C@@H]1CN([C@@H](C)CO)C(=O)c2cccc(N(C)C)c2O[C@@H]1CN(C)Cc1ccccc1`, the “activity change, negative = inhibition” value is 35.5%.

As for `C[C@H]1CN([C@@H](C)CO)C(=O)c2cccc(NC(=O)c3ccncc3)c2O[C@H]1CN(C)S(C)(=O)=O`, the “activity change, negative = inhibition” value is 16.1%.

On to `C[C@@H]1CN([C@@H](C)CO)C(=O)c2cc(NS(=O)(=O)c3ccccc3)ccc2O[C@@H](C)CCCCO[C@H]1CN(C)S(=O)(=O)c1ccc(Cl)cc1`, for which the “activity change, negative = inhibition” value is -18.9%.

Take `CCCC#Cc1ccc2c(c1)O[C@@H](CN(C)C(=O)c1cnccn1)[C@@H](C)CN([C@@H](C)CO)S2(=O)=O`: the “activity change, negative = inhibition” value was -11.5%.

With `COc1ccc(S(=O)(=O)Nc2ccc3c(c2)C(=O)N([C@@H](C)CO)C[C@H](C)[C@@H](CN(C)Cc2ccc(C(F)(F)F)cc2)OCCCC[C@@H](C)O3)cc1`, the “activity change, negative = inhibition” value was -1.58%.

Regarding `CCCC#Cc1ccc([C@H]2[C@H]3CN(S(=O)(=O)Cc4ccccc4)CCCCN3[C@H]2CO)cc1`, the “activity change, negative = inhibition” value is -16.6%.
